DT40 TDP1 no CPT = qHTS for Inhibitors of human tyrosyl-DNA phosphodiesterase 1 (TDP1): qHTS in cells in absence of CPT | 420,000 tested, 15% active | DT40 Tdp1-/- hTDP1 cells, no CPT, ATP luminescence, 48 h | AID 686978, 2013 | Potency, µM (top dose mostly 46.2 µM), usual class: inhibitors; also: nearly all actives have a fitted effect of over 55% in size
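No-CPT arm: Tdp1-/-;hTDP1 DT40 cells (400/well) plus compounds, incubated ≥48 hr at 37 °C. Readout CellTiter-Glo luminescence.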
IL-1B inflam inh = inhibitors of inflammasome signaling (IL-1 beta secretion); AID 743279; activity change, % at 57.5 µM; THP-1 LPS/ATP IL-1B secretion, AlphaLISA, 16 h; stronger effect = lower value; 360,000 tested, 4.7% active; in the data active = activity change below about -50%; inconclusive = mostly about -30% to -49%
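THP-1 cells pretreated 1 hr with compounds (up to 57.5 uM final), then stimulated with LPS (250 ng/mL final) plus ATP (1.25 mM final); secreted IL-1B measured by AlphaLISA after 16 hr, decreased signal indicating inhibition.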
Chronic BCR inh = inhibitors of chronic active B-cell receptor signaling | ABC-DLBCL IkBa-CBG/CBR reporter, luminescence ratio, 4 h | AID 493014 | 340,000 tested, 0.05% active | Potency, µM (series often up to 46.1 µM), most hits filed as inhibitors; active = well fitted inhibition curve with a large enough effect in the signal ratio, with a control signal flat, not every such curve was filed as active; inconclusive = small, poorly fitted or top-dose-only effect, or effect the other way, or a change in a side signal; the % refers to the signal ratio
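TMD8 ABC-DLBCL cells carrying doxycycline-inducible green luciferase fused to IkappaBalpha plus unfused red luciferase were exposed to compounds (up to 46 uM) for 4 hrs at 37C. Activity came from the overlap-corrected green/red luminescence ratio.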
SW480 rereplic = inducers of DNA re-replication in SW480 colon cancer cells; SW480 DNA re-replication, Hoechst DNA content imaging, 48 h; Potency, µM (highest dose often 46.1 µM), hits mostly activators; 340,000 tested, 1.8% active; AID 624297; also: nearly all actives have a fitted effect of over 55% in size
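Readout is total intensity of Hoechst-stained nuclei, excited at 405 nm and collected at 500-530 nm. Compound treatment lasted 48 hr at 37 C in 5% CO2 before staining.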
DT40 TDP1 CPT = DT40-hTDP1 cell growth loss with CPT; chicken DT40 Tdp1-/-;hTDP1 cells + 20 nM CPT, ATP luminescence, 48 h; AID 686979; Potency, µM (top dose mostly 46.2 µM), hits mostly inhibitors; 420,000 tested, 12% active; also: nearly all actives have a fitted effect of over 55% in size
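Cell growth measured by CellTiter-Glo luminescence after a minimum 48 h, 37 C compound exposure with 20 nM CPT in Tdp1-knockout DT40 cells stably expressing hTDP1, seeded 400/well; qHTS titration format.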
MCF10A rereplic = inducers of DNA re-replication in MCF 10A breast cells; MCF 10A DNA re-replication, Hoechst nuclear intensity, 48 h; Potency, µM (series often up to 46.1 µM), usual class: activators; 350,000 tested, 2.9% active; also: nearly all actives have a fitted effect of over 50% in size
A number is an active result; i = inactive; ? = inconclusive; nt = no result given; [ ] = remark or other dose. Only some compounds are listed: those with a hit (about 19% of all), similar ones and a draw of the others. Unless noted, calls follow the shape of the dose curve; as a rule, active = well fitted curve in the direction sought with a large enough effect; inconclusive = small, poorly fitted or top-dose-only effect, or another doubt; inactive = no such curve, though single readings can be large; an effect the other way counts as inactive or inconclusive.

SMILES	DT40 TDP1 no CPT	IL-1B inflam inh	Chronic BCR inh	SW480 rereplic	DT40 TDP1 CPT	MCF10A rereplic
O=C1NC(=O)C2C1C1(Cl)C(Cl)=C(Cl)C2(Cl)C1(Cl)Cl (configuration not stated)	i	i	nt	i	i	i
CC1CC2CC(=O)CCC2(C)C2CCC3(C)C(O)CCC3C12 (configuration not stated)	?	i	nt	nt	?	nt
CCOC(=O)CSc1ccc(C(=O)N2CCC3(CC2)OCCO3)cc1[N+](=O)[O-]	i	i	i	i	i	i
COc1ccc(-n2nnnc2C(c2cc3ccccc3o2)N2CCC(n3c(=O)[nH]c4ccccc43)CC2)cc1 (configuration not stated)	23µM	i	nt	nt	?	nt
COc1ccc(-c2ccc3c(c2)CN(C(=O)C(C)(C)C)Cc2cnnn2-3)cc1	?	i	nt	nt	?	nt
COC(=O)C1=C(c2cccc(OCc3ccccc3)c2)C[C@@H]2CC[C@H]1N2C(=O)NCc1cc(C)oc1C(F)(F)F	?	i	?	?	23µM	i
CN1CCN(CCOC2c3ccccc3CSc3ccc(Cl)cc32)CC1 (configuration not stated)	16µM	-87	?	?	?	23µM
O=C(O)CC1OCC=C2CN3CCC45C6=CC(=O)C(=O)C([N+](=O)[O-])=C6NC4C1C2CC35 (configuration not stated)	11µM	i	i	i	14µM	i
COC(=O)C1=C(c2ccc(OCc3ccccc3)cc2)C[C@@H]2CC[C@H]1N2C(=O)NCc1ccc2c(c1)OCO2	4.1µM	i	nt	nt	5.8µM	nt
NC(=NCc1ccc(Cl)cc1)SCCCc1cnc[nH]1	?	nt	nt	nt	21µM	nt
C[C@]12CCC3C(CC[C@H]4C[C@@H](O)CC[C@]34C)C1C[C@@H](Br)[C@H]2O (some centres not stated)	nt	nt	i	nt	nt	nt
Cn1c(O)c(C=Nc2ccc(F)cc2)c(=O)[nH]c1=O	i	i	i	i	i	i
CC(=O)N1N=C2C3CCN(CC3)C2C1c1ccc(Br)cc1 (configuration not stated)	i	i	i	i	i	i
COC(=O)C1=C(c2cccc(OCc3ccccc3)c2)C[C@@H]2CC[C@H]1N2C(=O)NCc1ccc(Cl)cc1	?	i	i	i	?	?
COC(=O)C1=C(c2cccc(OCc3ccccc3)c2)C[C@@H]2CC[C@H]1N2C(=O)NCc1ccccc1OC	23µM	?	?	i	?	?
N=Cc1c(O)n(-c2ccccc2)c(=O)n(-c2ccccc2)c1=O	i	i	i	i	i	i
C=CCN1C(=O)NC(=O)/C(=C/C=C/c2ccccc2)C1=O	23µM	?	i	?	16µM	?
CC(C)N(Cc1nccn1C)C(=O)CCc1nnc(CCCc2ccccc2)o1	?	i	?	i	i	i
Cc1cc(N(CCCl)CCCl)ccc1C=NNC(=O)Cc1cc(=O)oc2cc(O)ccc12	?	-59	nt	?	12µM	i
NC(=O)C1(N2CCCCC2)CCN(Cc2ccccc2)CC1	i	i	i	i	i	i
COC(=O)C1=C(c2ccc(S(C)(=O)=O)cc2)C[C@@H]2CC[C@H]1N2C(=O)NCc1ccccc1	i	i	nt	i	i	i
CC(=O)OC1C2CCCC1C(N1CCCC1)CC2 (configuration not stated)	i	i	i	i	i	i
Cc1cccc(N2CCN(C(=O)C34CC5CC(CC(C5)C3)C4)CC2)c1C	?	i	i	i	?	?
O=[N+]([O-])c1cccc(CN2CC=C(c3ccc(F)cc3)CC2)c1	?	i	i	i	?	i
CN1C(=O)C(=Cc2ccc(OCCN(C)c3ccccn3)cc2)C(=O)N(C)C1=O	i	i	i	i	i	0.41µM
SMILES	DT40 TDP1 no CPT	IL-1B inflam inh	Chronic BCR inh	SW480 rereplic	DT40 TDP1 CPT	MCF10A rereplic
CCOC(=O)C1(CCc2ccccc2)CCN(Cc2csc(C(C)=O)c2)CC1	?	i	i	i	?	i
COC(=O)C1=C(c2ccc(OCc3ccccc3)cc2)C[C@@H]2CC[C@H]1N2C(=O)NCc1ccc(C(C)(C)C)cc1	9.2µM	i	nt	nt	12µM	nt
COC(=O)C1=C(c2cccc(OCc3ccccc3)c2)C[C@@H]2CC[C@H]1N2C	?	i	nt	nt	?	nt
COc1ccc(C2=C(C(C)=O)Sc3nnc(-c4ccc(C)cc4)n3N2C(C)=O)cc1OC	4.6µM	nt	i	nt	2.9µM	nt
COc1ccc(C(CC(=O)c2ccc3c(c2)OCO3)c2c(O)c3ccccc3oc2=O)cc1OC (configuration not stated)	23µM	i	nt	nt	i	nt
Clc1ccc(C2N3CCCN23)c(Cl)c1 (configuration not stated)	i	i	i	i	i	i
c1ccc(C2(N3CCCC3)CCCCC2)cc1	19µM	nt	nt	i	?	i
COC(=O)C1=C(c2cccc(OCc3ccccc3)c2)C[C@@H]2CC[C@H]1N2C(=O)NCc1cccc(C(F)(F)F)c1	16µM	?	i	i	21µM	?
O=S(=O)(c1ccc(Cl)cc1)N1CCC(n2cnc3cc(C(F)(F)F)ccc32)CC1	?	i	nt	i	?	i
O=c1[nH]c2ccccc2n1C1CCN(C(c2cccs2)c2nnnn2Cc2ccccc2)CC1 (configuration not stated)	15µM	?	nt	nt	18µM	nt
CN1CC[C@@]2(c3cccc(O)c3)Cc3nc4ccccc4cc3C[C@H]2C1	?	nt	nt	nt	27µM	nt
NS(=O)(=O)c1cc([C@@]2(O)NC(=O)c3ccccc32)ccc1Cl	nt	nt	nt	i	nt	i
COC(=O)C1=C(c2ccc(OCc3ccccc3)cc2)C[C@@H]2CC[C@H]1N2C(=O)NCc1cccc(OC)c1	21µM	i	?	i	18µM	?
O=[N+]([O-])c1ccccc1CN1CC=C(c2ccc(F)cc2)CC1	?	i	i	i	23µM	?
CCCc1cc(N2CCN(c3cccc(C)c3C)CC2)n2cnnc2n1	18µM	nt	nt	nt	16µM	nt
Cc1ccc(-c2nc3ccc(Cl)cn3c2Nc2ccccc2C)s1	16µM	nt	nt	nt	21µM	nt
COC(=O)COc1ccc(Cl)cc1Cl	i	nt	nt	nt	i	nt
COC(=O)C1=C(c2cccc(OCc3ccccc3)c2)C[C@@H]2CC[C@H]1N2C(=O)NCc1ccc(OC)c(OC)c1	15µM	i	?	i	16µM	i
CC(C)(C)n1nnnc1C(C1CC1)N1CCC(n2c(=O)[nH]c3ccccc32)CC1 (configuration not stated)	?	i	nt	nt	?	nt
COC(=O)CCCNC(=O)CN1CC(c2ccccc2)CC1=O (configuration not stated)	i	i	i	i	i	i
CCc1cc2c(=O)n(C(C)C(=O)OC3CCCCC3)cnc2s1 (configuration not stated)	?	i	i	i	?	?
COC(=O)C1=C(c2ccc(OCc3ccccc3)cc2)C[C@@H]2CC[C@H]1N2C(=O)NCc1ccc(OC)cc1	6.5µM	i	nt	nt	7.3µM	nt

Source: PubChem BioAssay (National Center for Advancing Translational Sciences (NCATS))
